# Data reported in PubChem BioAssay AID686978 (National Center for Advancing Translational Sciences (NCATS), 2013).
# Among all 420,000 compounds or so, about 64,000 (15%) were called active. Roughly 27% stayed inconclusive and do not appear here. The list is a sample of the results. Unmarked numbers belong to inactive results. Calls follow the shape of the dose curve; as a rule, active = well fitted inhibition curve with a large enough effect; inconclusive = small, poorly fitted or top-dose-only effect; inactive = flat fitted curve, though single readings scatter.
# Experiment: qHTS for Inhibitors of human tyrosyl-DNA phosphodiesterase 1 (TDP1): qHTS in cells in absence of CPT; also: nearly all actives have a fitted effect of over 55% in size
# Conditions: DT40 Tdp1-/- hTDP1 cells, no CPT, ATP luminescence, 48 h; activity change, negative = growth inhibition: at 46.2 µM (top of the series)
# Outline: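 A cellular qHTS used chicken DT40 cells lacking endogenous Tdp1 but carrying stably transfected human TDP1. Compounds were applied without camptothecin, and cell growth kinetics were judged by ATP-dependent luminescence after ≥48 hr.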
# % is scaled to controls: 0 for no effect and ±100 for the full control effect; potency is read from the fitted curve at half-maximal effect.
SMILES,Potency,"activity change, negative = growth inhibition"
CC(=O)N1CCc2cc(Br)cc(S(=O)(=O)CCC(=O)Nc3c(C)n(C)n(-c4ccccc4)c3=O)c21,–,-7.36%
CC(=O)Nc1ccc(NC(=O)CSc2nnc3c4cc(Br)ccc4n(C)c3n2)cc1,–,-18.7%
CC(C)C(=O)NCC(c1cccs1)S(=O)(=O)c1ccc(F)cc1 (stereo not given),–,11.1%
CC(=O)Nc1ccccc1-c1nc(CNC(=O)c2ccc(Cl)cc2)c(C)o1,–,-24.1%
CCCC(=O)N(CCc1ccccc1)Cc1nc2ccccc2c(=O)[nH]1,–,-19%
O=S(=O)(c1ccc(F)cc1)N1CCN=C1SCc1cccc(F)c1,–,-19.7%
Cc1ccc(NC(=O)NC2CCCCC2)cc1S(=O)(=O)N1CCOCC1,–,-4.9%
CCCCN(C(=O)CSCc1ccc(C)cc1)c1c(N)n(Cc2ccccc2)c(=O)[nH]c1=O,25.9 µM (active),–
Cc1occc1C(=O)Nc1cccc(Cn2cccn2)c1,–,-25.6%
COc1ccc(-c2cc(C(=O)N(C)CC(=O)Nc3ccccc3Cl)c3ccccc3n2)cc1OC,9.2 µM (active),–
Cc1ccccc1S(=O)(=O)N1[C@@H](c2cccc(Cl)c2)C(C(=O)O)=CC[C@H]1c1ccc(Cl)cc1,–,-5.82%
CN(C)CCCN(Cc1cc2cc3c(cc2[nH]c1=O)OCCO3)C(=O)NC1CCCCC1,–,-27.3%
Cc1cc(=O)[nH]c(SCC(=O)N2c3ccccc3CC2C)n1 (stereo not given),–,-13.5%
Cc1c(/C=N/N2C(=O)C3C4C=CC(C4)C3C2=O)c2ccccc2n1C (stereo not given),–,-28.9%
Cc1ccc(S(=O)(=O)N2CCCC2C(=O)NCc2ccco2)cc1 (stereo not given),–,-18.4%
CC(C)n1c(=S)[nH]c2cc(C(F)(F)F)ccc21,16.4 µM (active),–
C=CCn1c(CSc2nc3ccccc3s2)nnc1SCC(=O)NCc1ccco1,–,1.91%
COc1ccccc1N1CCN(C(=O)c2ccc(S(=O)(=O)N3CCCCC3)cc2)CC1,25.9 µM (active),–
CCCCNC(=O)C1(O)c2ccccc2NC(=O)N1c1ccc(Cl)cc1 (stereo not given),–,0.754%
Cc1ccc(-c2nc(-c3cccnc3)sc2CC(=O)Nc2ccc(C)c(Cl)c2)cc1,23.1 µM (active),–
C=CCNC(=O)c1cc(-c2ccccc2O)on1,–,-29%
COc1cccc(NC(=S)NC(=O)c2c(Cl)c(C)nn2C)c1,–,-8.21%
O=c1oc2ccccc2c(=O)c2ccccc12,–,-0.558%

SMILES,Potency,"activity change, negative = growth inhibition"
Cc1nc2ncnn2c(C)c1CCC(=O)N1CCN(C(=O)c2ccco2)CC1,–,-21.5%
COc1ccc(/C=C2/CCCc3ccccc3C2=O)cc1,5.8 µM (active),–
O=C(Nc1c2c(nn1-c1cccc(Cl)c1)CS(=O)(=O)C2)c1cccs1,–,13.2%
Cc1ccc(S(=O)(=O)c2c(N)n(C)c3nc4ccccc4nc23)cc1,13 µM (active),–
CC(C)Sc1nnc([C@H](Cc2ccccc2)NC(=O)OC(C)(C)C)o1,–,-15.6%
CCOc1ccc(NC(=O)CN(C)C(=O)CSc2ccccc2)cc1OCC,–,-10%
C[C@]12c3[nH]c4ccc(Cl)cc4c3CCN1C(=O)[C@@H](CC(=O)NCCCn1ccnc1)C[C@@H]2C(=O)N1CCOCC1,–,-13.3%
O=C(CC1Oc2ccccc2NC1=O)NCc1ccc(F)cc1 (stereo not given),–,-7.43%
CC(C)NC(=O)c1ccccc1S(=O)c1ccccc1C#N (stereo not given),–,-23.9%
O=C(Nc1ccc(Br)cn1)c1ccc([N+](=O)[O-])cc1Cl,–,-27.6%
O=C(O)c1ccccc1-c1ccccc1C(=O)Nc1ccccc1Br,–,15.2%
Cc1cc(N2C(=O)C(=O)/C(=C(/O)c3ccccc3)C2c2cccc(Br)c2)no1 (stereo not given),–,-12.7%
CN(C)C(CNC(=O)c1cccc(C#N)c1)c1ccco1 (stereo not given),–,-2.74%
O=C1C=C(c2ccccc2)CCC1,–,-7.87%
Cc1nnc(SC(C)C(=O)c2c[nH]c3ccccc23)n1C1CC1 (stereo not given),–,-23.9%
CCOC(=O)N1CCN(C(=O)c2ccc3c(c2)N(Cc2ccc(C)cc2)CCS3)CC1,23.1 µM (active),–
Cn1c(=O)c2c(SCC(=O)NCC3CCCO3)nc(-c3ccccc3F)nc2n(C)c1=O (stereo not given),–,-26.5%
O=P(O)(CP(=O)(c1ccccc1)c1ccccc1)c1ccccc1O,–,5.16%
CCOc1ccc(S(=O)(=O)N/N=C(\C)c2ccc(Cl)c(Cl)c2Cl)cc1,–,-21.3%
C=CCNC(=S)NNC(=O)c1cc(Cl)ccc1OC,–,3.87%
N=c1c2c(-c3ccccc3)c(-c3ccccc3)oc2ncn1Cc1ccco1,20.6 µM (active),–
COc1ccc(-c2cn3nc(N4CCCC(C(=O)NCCCOC(C)C)C4)sc3n2)cc1 (stereo not given),18.4 µM (active),–
CCCCn1c(=O)c2oc3ccccc3c2n(CC(=O)Nc2ccccc2OC)c1=O,–,-4.94%

SMILES,Potency,"activity change, negative = growth inhibition"
NC(=O)NCCCC(=O)O,–,25.5%
Cc1ccc(C)c(NC(=O)C2CC(=O)N(C(C)C)C2)c1 (stereo not given),–,-3.74%
COc1cccc(-c2nc3cc(C)ccc3o2)c1,–,-25.6%
CC(C)CC(CO)N1CCN(C(=O)c2ccc(Cl)cc2Cl)CCC1=O (stereo not given),–,-11.6%
COc1ccc(NC(=O)N2CC3(CCN(C(C)=O)CC3)C2)cc1,–,11.3%
CCOC(=O)c1cc(S(=O)(=O)NCCc2ccc(OC)c(OC)c2)cn1C,–,-18.3%
O=C(N/N=C/c1cccnc1)c1cc2ccccc2cc1O,–,-19.2%
Cn1ccc(=Nc2ccc(NC(=O)c3ccc(N=c4ccn(C)c5ccc([N+](=O)[O-])cc45)cc3)cc2)cc1,3.66 µM (active),–
COc1ccc(C2(c3ccc(OC)cc3)NC(=O)N(CC(=O)Nc3cc(C)on3)C2=O)cc1,16.4 µM (active),–
CNC[C@H]1Oc2c(NC(=O)C3CCCCC3)cccc2C(=O)N([C@H](C)CO)C[C@@H]1C,–,1.63%
CCOC(=O)N1CCC(NC(=O)Cc2cn(C)c3ccccc23)CC1,–,-10.6%
Nc1cccc(-c2cncc(N3CCN(Cc4ccccn4)CC3)n2)c1,–,-26.4%
Cc1ccc(Cn2c(=O)n(-c3ccc(C)cc3)c(=O)c3c2c2cc(C)ccc2n3C)cc1,–,-13.4%
COc1cc(OC)cc(-c2c(-c3cccs3)c3cc(-c4ccc(OC)cc4F)ccc3n2C)c1,14.6 µM (active),–
CCOC(=O)C1(CCOC)CCN(Cc2ccc(C(=O)OC)cc2)CC1,–,-24.2%
CC(=O)O[C@H]1CC[C@@]2(C)[C@@H](CC[C@@H]3[C@@H]2CC[C@]2(C)[C@@H](C(C)(C)O)C[C@@H]32)C1,–,-13.8%
CC(C)CC(N=C1NC(C)(C)Cc2ccccc21)C(=O)O (stereo not given),–,0.347%
CCc1ccc(-n2c(SCc3cc(=O)n4cc(Br)ccc4n3)nc3[nH]ncc3c2=O)cc1,20.6 µM (active),–
N#Cc1ccc(C(c2ccc(C#N)cc2)n2cncn2)cc1,–,-7.38% [at 21.1 µM]
Cc1csc(=O)n1CCC(=O)OCC(=O)NNC(=O)c1ccc(Br)cc1,–,-14.1%
Cc1ccc(SCC(=O)c2sc(-c3ccccc3)nc2C)cc1,–,-24.2%
O=C(COC(=O)c1cnc(Cl)c(Cl)c1)NCc1ccco1,–,14.6%
CCC(=O)N1CCc2cc(S(=O)(=O)NC(Cc3ccccc3)C(=O)NCc3ccc(C)cc3)ccc21 (stereo not given),–,1.68%

SMILES,Potency,"activity change, negative = growth inhibition"
Cn1cnc(S(=O)(=O)Nc2ccc3c(c2)OCCO3)c1,–,-17.1%
Cc1ccc(C(=O)NC(=S)NCc2cccnc2)cc1,–,-23.8%
c1ccc(CCc2ccccn2)cc1,–,-2.35%
CCOc1ccccc1-c1cc(C(=O)N2CCOCC2)c2ccccc2n1,–,3.51%
FC(F)(F)c1cccc(-c2nc(COc3ccc(Cl)cc3Cl)no2)c1,–,-3.5%
O=C(OCC(=O)N1CCCCCC1)c1cnc(Cl)c(Cl)c1,–,8.48%
O=C(CNCCO)NC12CC3CC(CC(C3)C1)C2,–,0.175%
CCCCc1ccc(S(=O)(=O)NC(=O)C2(C)CCN2C(=O)c2ccccc2)cc1 (stereo not given),–,-2.64%
CCCc1c(-c2ccccc2F)ncn1Cc1ccccc1OC,1.16 µM (active),–
C[C@H](CO)N1C[C@H](C)[C@@H](CN(C)Cc2ccc3c(c2)OCO3)OCc2cnnn2CCCC1=O,–,-4.82%
Cc1ccc(/C=N/NC(=O)Cn2nc(C)c(Br)c2C)o1,–,0.967%
CCN(CCO)C(=S)Nc1cc(C(=O)OC)ccc1C(=O)OC,–,-16.3%
Cc1oc(-c2ccccc2F)nc1CS(=O)CC(=O)NCCN1CCCCC1C (stereo not given),–,25.6%
COC(=O)c1cc(C)sc1NC(=O)CC1Nc2ccccc2NC1=O (stereo not given),–,-15.1%
CSc1ccc(/C=N\NC(=O)CC(=O)NC(C)C)cc1,–,-2.5%
CCCCc1nnc(NC(=O)CSc2nc(C)cc(=O)[nH]2)s1,–,-10.6%
CCCCOc1ccc(Cn2c(=O)oc3ccc(C)cc32)cc1OC,14.6 µM (active),–
COCCn1c(=O)c(-c2ccccc2)nc2cnc(N3CCOCC3)nc21,–,-7.21%
COc1cccc(-c2cc(NCCc3c[nH]c4ccc(OC)cc34)ncn2)c1,23.1 µM (active),–
CCN(CC)P(=O)(C(NC(=O)OC)C(F)(F)C(F)(F)C(F)(F)C(F)F)N(CC)CC (stereo not given),–,-6.34%
COc1ccc(-n2ncc3c2CC(C)(C)CC3NC(=O)CCc2c(C)noc2C)cc1 (stereo not given),–,-10.3%
